Source: PubChem (National Center for Advancing Translational Sciences (NCATS))
HCV inh = inhibitors of hepatitis C virus infection; Huh7.5.1 HCVcc-Cre infection, luciferase reporter, 44 h; Potency, µM (titrated, usually from 41.8 µM), inactives show at the top dose activity change, negative = inhibition, hits mostly inhibitors; 340,000 tested, 3.4% active; AID 651820; active = well fitted inhibition curve with a large enough effect; inconclusive = small, poorly fitted or top-dose-only effect, or another doubt; inactive = no such curve, though single readings can be large or run the other way
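After 44 h co-culture of compound, cells and HCVcc-Cre (~0.5 moi), substrate is added for 15 min at room temperature and luciferase measured over 15 sec. Cells were seeded at 1,000/well and pre-cultured 4 h.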
Vaccinia Venus = inhibitors of vaccinia virus (Venus reporter). 330,000 tested, 0.46% active. Vaccinia virus Venus reporter expression, fluorescence. Potency, µM (doses to about 36.5 µM), for the others: at the highest dose activity change, negative = inhibition, usual class: inhibitors. AID 720580; calls by dose curve; tested in A549 cells; also: nearly all actives have a fitted effect of over 30% in size
VACV mCherry inh = vaccinia inhibition (mCherry reporter) | 310,000 tested, 0.63% active | Potency, µM (doses to about 36.5 µM), inactives show at the highest dose activity change, negative = inhibition, actives largely listed as inhibitors | Vaccinia virus mCherry reporter infection, fluorescence; calls by dose curve; tested in A549 cells; also: nearly all actives have a fitted effect of over 35% in size
* = called active by the depositor; i = inactive; ? = inconclusive; . = no result shown; [ ] = another dose, or the depositor's remark. Rows were chosen to be rich in hits. Some 3.3% of all compounds tested hit in one or more screens of this group. % is scaled to controls: 0 for no effect and ±100 for the full control effect; potency is read from the fitted curve at half-maximal effect.

SMILES | HCV inh | Vaccinia Venus | VACV mCherry inh
COc1cccc(C(=O)Nc2cccc(OCc3cc(=O)n4c5c(sc4n3)CCCC5)c2)c1 | . | -12% | -1%
COc1ccc(C(NC(=O)c2cccnc2)c2cc(Cl)c3cccnc3c2O)cc1OC (stereo not given) | 8.9µM* | ? | -11%[1.46 µM]
C=CCOC(=O)C1=C(C)NC(SCC(N)=O)=C(C#N)C1c1ccc(C)cc1 (stereo not given) | -14% | . | .
COc1ccc(/C=C2\SC(=O)N(CCNC(=O)Cc3coc4cc(C)ccc34)C2=O)cc1OC | 13µM* | . | .
CCC1(C2CCN(Cc3cccc(Cl)c3)CC2)NC(=O)N(CC2COc3ccccc3O2)C1=O (stereo not given) | . | -17% | -21%
O=C(c1ccc(Br)cc1)c1sc(N2CCOCC2)nc1-c1ccccc1 | 7.9µM* | -7% | -3%
c1cncc(CNc2ncnc3sc4c(c23)CCC4)c1 | ? | -7% | -8%
Cc1ccc(OCCCCn2nnc3sc4c(c3c2=O)CCC(C)C4)cc1 (stereo not given) | . | -5% | -4%
COC(=O)C1=C(C)N(Cc2ccccc2)C(=NCc2ccccc2)N[C@H]1c1cccc(C(F)(F)F)c1 | ? | 14µM* | ?
COc1cc(OC)c(NC(=O)CSCc2nc(-c3ccc(OC)c(OC)c3)no2)cc1Cl | . | -7% | i
COc1cccc(CN(C)C(=O)c2cccc(S(=O)(=O)N3CCN(c4ccccc4)CC3)c2)c1 | . | ? | -26%
COC(=O)COc1c(Cl)cc(Cl)c2ccc(C)nc12 | 5% | -8% | i
CCOc1ccc(CNC(=O)C2CCN(c3nnc(C)c4c(C)n(-c5ccc(C)cc5)nc34)CC2)cc1 | 13µM* | . | .
CCN1CCN(c2ccc(S(=O)(=O)N3CCOCC3)cc2NC(=O)/C=C/c2ccc([N+](=O)[O-])cc2)CC1 | 25µM* | ? | ?
O=c1cc(-c2ccccc2)oc2ccccc12 | ? | -4% | -3%
Cc1ccc(C(=O)N2CCN(Cc3cc(=O)n4nc(-c5ccccc5)sc4n3)CC2)cc1 | . | -11% | -9%
Brc1cccc(-c2nnc(CN3CCN(c4ccccn4)CC3)o2)c1 | . | -1% | 1%
Cc1ccc(C)c(N2CCN(c3ncnc4c3cnn4-c3ccccc3)CC2)c1 | 10% | -13% | 3%
Cc1ccccc1OCC(=O)N(Cc1nc(-c2ccccc2)no1)C(C)C | 0% | -8% | i
CCCCSc1nc2c(cc1C#N)CCC2 | 22µM* | -1% | i
CCN(Cc1ccccc1)C(=O)c1cc2c(s1)-c1c(C)cccc1OC2 | . | -8% | -16%
Clc1ccc2[nH]c3c(NCCN4CCOCC4)ncnc3c2c1 | ? | -20% | i
Cc1c(Cl)c([N+](=O)[O-])nn1Cc1ccc(C(=O)N/N=C\c2ccccn2)o1 | -1% | ? | -25%
S=C(NCCCc1cnc[nH]1)NCCCN(CCc1ccccc1)c1ccc(Br)cn1 | . | -20% | -12%
COc1cccc(C2C(C(=O)Nc3ccc(Cl)cc3)=C(C)Nc3c(C(=O)Nc4ccccc4)cnn32)c1OC (stereo not given) | . | -17% | -9%
SMILES | HCV inh | Vaccinia Venus | VACV mCherry inh
Fc1ccc(-c2cc3nc(-c4ccccc4)cc(N4CCN(CCN5CCOCC5)CC4)n3n2)cc1 | 10µM* | -13% | -26%
COc1cc(/C=N/NS(=O)(=O)c2ccc3ccccc3c2)ccc1OCc1ccc(C(=O)O)cc1 | -1% | 18% | i
CCc1ccc2ncc(S(=O)(=O)c3ccc(Cl)cc3)c(N3CCN(CC)CC3)c2c1 | . | -11%[7.34 µM] | -5%[7.34 µM]
CCOc1cc(/C=N/NC(N)=O)cc(Br)c1OCC(=O)Nc1ccccc1C | ? | -10% | -22%
O=C(C[n+]1csc2ccccc21)c1ccccc1 | . | -13% | -6%
COc1ccc(CCN(C)C(=O)c2cc(S(=O)(=O)NCc3ccccc3)ccc2C)cc1OC | 8.9µM* | -14% | i
CCOCCn1c(=NC(=O)c2ccc(S(=O)(=O)N3CCOCC3)cc2)sc2cc(S(N)(=O)=O)ccc21 | 22µM* | -24% | i
CC1=C(C(=O)N(C)C)CC(CC(=O)NC(c2ccccc2)c2ccccc2)C(=O)N1Cc1ccc(C(C)(C)C)cc1 (stereo not given) | . | ? | -13%
O=C(c1ccc(CNS(=O)(=O)c2ccccc2)cc1)N1CCN(Cc2ccccc2)CC1 | 11µM* | -25% | -3%
CCOC(=O)C1C(c2ccc(C(=O)O)cc2)NC(=O)NC1(O)C(F)(F)F (stereo not given) | 15% | -6% | -15%
O=S(=O)(c1ccc(OC(F)(F)F)cc1)N1CCN(c2nc(-c3ccccc3)nc3ccccc23)CC1 | . | -13% | -11%
CCCC(=O)N(C)c1ccc(/C=C2\C=Cc3ccccc32)cc1 | . | -23% | ?
COC(=O)C1=C(C(=O)OC)[C@]2([C@@H]3C/C=C\CN[C@@H](Cc4ccccc4)C(=O)N3Cc3ccccc3)C=C[C@H]1O2 | . | -19% | -9%
Nn1cnc2c([nH]c3ccccc32)c1=O | 24% | 0% | -6%
NCCCN(Cc1ccc(Cl)c(Cl)c1)c1ccc(Br)cn1 | . | ? | -4%
CCCc1cc(C(=O)N2CCCC(Nc3ccc(C)c(C)c3)C2)n(C)n1 (stereo not given) | -15% | -12% | -14%
COC(=O)c1cc(S(=O)(=O)N2CCC(c3ccccc3)C2)c[nH]1 (stereo not given) | 11µM* | . | .
COc1cc(OC)c(/C=C/c2cc3c4ccccc4ccc3[n+](C)c2)c(OC)c1 | . | -16% | -23%
Cc1ccc(-n2cc(CN3CCC(CO)(Cc4cccc(C(F)(F)F)c4)CC3)cn2)cc1 | 11µM* | 11µM* | ?
N=c1ccn(Cc2ccc(Cl)cc2Cl)cc1 | 2.8µM* | ? | .
CCc1cccc(C)c1Nc1c(-c2cccc(O)c2)nc2nc(C)cc(C)n12 | . | -17% | -20%
CCN(CC)C(=O)C1=C(C)N(Cc2ccc(C(C)(C)C)cc2)C(=O)C(CC(=O)NC(c2ccccc2)c2ccccc2)C1 (stereo not given) | . | 13µM* | ?
Cc1ccc(/C=C2/CNC/C(=C/c3ccc(C)cc3)C2=O)cc1 | 8.9µM* | ? | ?
CCN1CCN(S(=O)(=O)c2ccc(Cl)c(C(=O)NC(C)c3ccccc3Cl)c2)CC1 (stereo not given) | ? | -19% | -18%
COc1ccc(-c2nc(N3CCCCCC3)sc2C(=O)c2ccccc2)cc1 | ? | -28% | .
SMILES | HCV inh | Vaccinia Venus | VACV mCherry inh
COc1cc(NS(=O)(=O)c2cc(Br)cc3c2N(C(C)=O)C(C)C3)cc(OC)c1 (stereo not given) | . | -20% | -17%
COC(=O)c1ccc2c(c1)SC1=C(CCCC1=O)N2 | ? | 128% | -20%
CN(CCO)c1cc(Sc2nc3ccccc3s2)c2nonc2c1[N+](=O)[O-] | 11µM* | . | .
COc1ccc(-c2nnc3n2N=C(C)CS3)cc1 | 0% | . | .
O=C(Nc1ccc(N2CCOCC2)c(Cl)c1)c1ccc(Cl)cc1 | 10µM* | 6% | -9%
COc1ccc(C/C(N)=N/n2cnnc2)cc1Cl | 13% | -19% | .
COc1ccc(-c2cc(C(=O)N3CCN(c4ccc(F)cc4)CC3)no2)cc1OC | ? | -4% | -8%
N#Cc1ccc(S(=O)(=O)N2CCN(c3nc(-c4cccs4)nc4ccccc34)CC2)cc1 | . | -15% | -21%
Cc1ccc(CN(C)c2nc(-c3cccnc3)nc3ccccc23)o1 | ? | -4% | -1%
CN1CC2(Cc3c1ccc1ccccc31)C(=O)OC(C)(C)OC2=O | -1% | 6.3µM* | 4µM*
